{"source": "PubChem BioAssay (NCATS)", "note": "“And” between values parts separate entries of the source, which are not always exact repeats. Equal entries are not always repeated. Inconclusive results are not listed. Unmarked numbers belong to inactive results. The source made the active and inactive calls.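 The calls were made as follows, unless noted: active = compounds whose dose-response curve shows a full or clear partial loss of cell viability, called from curve shape rather than a numeric limit; inconclusive = weak partial curves or an effect only at the top dose; inactive = no dose-dependent loss of viability.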 Potency is read from the fitted curve at half-maximal effect.", "data": [{"assay": "Cell Viability - Hek293 (AID 427);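 also: cells exposed to compound for 40 hours at 37 °C before reading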", "settings": "qHTS", "method_in_brief": "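HEK293 cells in complete medium were exposed to compound for 40 hr at 37 °C, then cellular ATP was read by CellTiter-Glo luminescence. Data were normalized to DMSO (basal) and 100 uM tamoxifen (100% inhibition), and AC50 came from Hill fits.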", "values": [{"smiles": "CCCN(CCC)C(=O)SCC", "Potency": "> 92 µM"}, {"smiles": "COc1ccc2nc(N)sc2c1", "Potency": "> 92 µM"}, {"smiles": "ClCCCl", "Potency": "> 92 µM"}, {"smiles": "CCC(O)OC(O)CC", "note": "(configuration not stated)", "Potency": "> 92 µM"}, {"smiles": "C=Cc1ccccc1Cl", "Potency": "> 92 µM"}, {"smiles": "c1ccc2c(c1)c1cccc3ccc4cccc2c4c31", "Potency": "> 92 µM"}, {"smiles": "Cc1cccc([N+](=O)[O-])c1C", "Potency": "> 92 µM"}, {"smiles": "CCCCCCCCO", "Potency": "> 92 µM"}, {"smiles": "CC(C)=CCCC(C)CCO", "note": "(configuration not stated)", "Potency": "> 92 µM"}, {"smiles": "O=[N+]([O-])c1cccc(Cl)c1Cl", "Potency": "> 92 µM"}, {"smiles": "CCO[Si](CCCN)(OCC)OCC", "Potency": "> 92 µM"}, {"smiles": "Clc1cc(Cl)c(Cl)cc1Cl", "Potency": "> 92 µM"}, {"smiles": "CCO", "Potency": "> 92 µM"}, {"smiles": "C=CC(=O)OCCOCCOCCOCCOC(=O)C=C", "Potency": "24.8 µM (active) and 28.8 µM (active)"}, {"smiles": "Clc1cc(Cl)c(Cl)c(Cl)c1Cl", "Potency": "> 92 µM"}, {"smiles": "CCCCC(CC)CN", "note": "(configuration not stated)", "Potency": "> 92 µM"}, {"smiles": "O=NO", "Potency": "> 92 µM"}, {"smiles": "c1ccc2c(c1)[nH]c1ccccc12", "Potency": "> 92 µM"}, {"smiles": "OCCNCCO", "Potency": "> 92 µM"}, {"smiles": "Nc1ccc(Cl)cc1Cl", "Potency": "> 92 µM"}, {"smiles": "CCC(C)c1ccccc1O", "note": "(configuration not stated)", "Potency": "> 92 µM"}, {"smiles": "CC1=CC(C)(C)Nc2ccccc21", "Potency": "> 92 µM"}, {"smiles": "CN(C)C=O", "Potency": "> 92 µM"}, {"smiles": "Cc1ccc(N)c([N+](=O)[O-])c1", "Potency": "> 92 µM"}, {"smiles": "CCCCOCCO", "Potency": "> 92 µM"}, {"smiles": "CC(=O)OC/C=C(\\C)CCC=C(C)C", "Potency": "> 92 µM"}]}, {"assay": "Cell Viability - MRC5 (AID 434; calls by dose curve;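 also: potency reflects cytotoxicity seen as loss of intracellular ATP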)", "settings": "MRC5 lung fibroblast viability, qHTS", "method_in_brief": "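MRC5 normal human lung fibroblasts, 1500 cells/well, exposed to compound for 40 hr at 37 C. Cellular ATP was read by CellTiter-Glo luminescence; data normalized to DMSO and 100 uM tamoxifen, with AC50 from Hill fits.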", "values": [{"smiles": "CCCN(CCC)C(=O)SCC", "Potency": "> 92 µM"}, {"smiles": "COc1ccc2nc(N)sc2c1", "Potency": "> 92 µM"}, {"smiles": "ClCCCl", "Potency": "> 92 µM"}, {"smiles": "CCC(O)OC(O)CC", "note": "(configuration not stated)", "Potency": "> 92 µM"}, {"smiles": "C=Cc1ccccc1Cl", "Potency": "> 92 µM"}, {"smiles": "c1ccc2c(c1)c1cccc3ccc4cccc2c4c31", "Potency": "> 92 µM"}, {"smiles": "Cc1cccc([N+](=O)[O-])c1C", "Potency": "> 92 µM"}, {"smiles": "CCCCCCCCO", "Potency": "> 92 µM"}, {"smiles": "CC(C)=CCCC(C)CCO", "note": "(configuration not stated)", "Potency": "> 92 µM"}, {"smiles": "O=[N+]([O-])c1cccc(Cl)c1Cl", "Potency": "> 92 µM"}, {"smiles": "CCO[Si](CCCN)(OCC)OCC", "Potency": "> 92 µM"}, {"smiles": "Clc1cc(Cl)c(Cl)cc1Cl", "Potency": "> 92 µM"}, {"smiles": "CCO", "Potency": "> 92 µM"}, {"smiles": "C=CC(=O)OCCOCCOCCOCCOC(=O)C=C", "Potency": "41.6 µM (active)"}, {"smiles": "Clc1cc(Cl)c(Cl)c(Cl)c1Cl", "Potency": "> 92 µM"}, {"smiles": "CCCCC(CC)CN", "note": "(configuration not stated)", "Potency": "> 92 µM"}, {"smiles": "O=NO", "Potency": "> 92 µM"}, {"smiles": "c1ccc2c(c1)[nH]c1ccccc12", "Potency": "> 92 µM"}, {"smiles": "OCCNCCO", "Potency": "> 92 µM"}, {"smiles": "Nc1ccc(Cl)cc1Cl", "Potency": "> 92 µM"}, {"smiles": "CCC(C)c1ccccc1O", "note": "(configuration not stated)", "Potency": "> 92 µM"}, {"smiles": "CC1=CC(C)(C)Nc2ccccc21", "Potency": "> 92 µM"}, {"smiles": "CN(C)C=O", "Potency": "> 92 µM"}, {"smiles": "Cc1ccc(N)c([N+](=O)[O-])c1", "Potency": "> 92 µM"}, {"smiles": "CCCCOCCO", "Potency": "> 92 µM"}, {"smiles": "CC(=O)OC/C=C(\\C)CCC=C(C)C", "Potency": "> 92 µM"}]}]}
